# From PubChem BioAssay (NCI)
# Values joined by “and” are separate entries in the source; they are usually repeats but may differ in a detail not shown here. Equal entries are not always repeated. The panel holds about 83,000 compounds, 20% with a hit somewhere; the sample as a whole holds those more often.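 The endpoint reported here, percent growth, reads 100 for growth as untreated, 0 for no net growth and -100 for all cells dead.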 Active and inactive are the calls of the source. The calls were made as follows: active = growth percent below 10; inactive = the rest.
# Tested on: MDA-MB-468 breast
# Assay: NCI-60 one-dose screen, 48 h (100 = growth as untreated, 0 = no growth, -100 = all killed)
# Settings: 10 µM unless noted
row,SMILES,growth
1,CN1C(=O)N(C)C2(c3ccccc3)OC(=S)NC12c1ccccc1 (stereo not given),112% (inactive)
2,CN1C(=O)N(C)C2Nn3c(s/c(=C4\C(=O)N(CCc5ccccc5)c5ccccc54)c3=O)=NC21 (stereo not given),39% (inactive)
3,CN1C2C=CC(=O)C1C1C(=O)N(c3ccccc3)C(=O)C12 (stereo not given),0.669% (active)
4,COC(=O)CCC1=C(CC(=O)OC)C(C)=N/C1=C\c1[nH]c(-c2ccc[nH]2)cc1OC,61.9% (inactive)
5,CC(C)c1c(C(=O)Nc2ccccc2)c(-c2ccccc2)c(-c2ccc(F)cc2)n1CC[C@@H]1CC=CC(=O)O1,-48.3% (active)
6,C[N+](C)(CCCCCC[N+](C)(C)C1c2ccccc2-c2ccccc21)C1c2ccccc2-c2ccccc21,107% (inactive)
7,O=C1C=CC(=O)N1c1ccc2ccccc2c1,51.3% (inactive) and 62.7% (inactive)
8,COc1cc2c(c(OC)c1OC)CCC(c1cccc(C(=O)Nc3ccc([N+](=O)[O-])cc3)c1)O2 (stereo not given),38.2% (inactive)
9,CN(C)CCSC1=Nc2ccc(Cl)cc2C(c2ccccc2Cl)N(C)C1 (stereo not given),58.4% (inactive)
10,Nc1cc(N)c(N=Nc2ccc(S(=O)(=O)O)cc2)cc1N=Nc1ccc(-c2ccc(N=Nc3ccc(O)c(C(=O)O)c3)cc2)cc1,97.6% (inactive)
11,CCOC(=O)Cn1c(O)c(N=Nc2ccc(S(N)(=O)=O)cc2)c2cc(Br)ccc21,96.4% (inactive)
12,Cc1cccc([N+](=O)[O-])c1Cl,92.4% (inactive)
13,CCOC(=O)c1c(C)nc2c(c1N)/C(=C/c1ccc(OC)cc1)C(=O)N2Cc1ccccc1,66.7% (inactive)
14,Cc1nc2ncccc2nc1Nc1ccc(S(=O)(=O)Nc2ccccn2)cc1,109% (inactive)
15,CCN(CC)CCOc1ccc(/C(=C(\C)c2ccc(F)c(OC)c2)c2ccc(Cl)cc2)cc1,-15.7% (active)
16,C/C(=N/N)c1nnn(-c2ccc(Br)cc2)c1C,94.8% (inactive)
17,COc1cc2oc(-c3ccc(NC(=O)c4ccccc4)cc3)cc(=O)c2c(OC)c1OC,96.5% (inactive)
18,O=C(COC(=O)[C@H](C[Se][Se]C[C@H](NC(=O)c1ccc(Br)cc1F)C(=O)OCC(=O)c1ccc(F)cc1)NC(=O)c1ccc(Br)cc1F)c1ccc(F)cc1,-79.5% (active)
19,COc1cc(OC)cc(-c2n/c(=C\c3c(O)[nH]c4ccc(Cl)cc34)cc3c2=Nc2ccccc2-3)c1,98.1% (inactive)
20,O=C(Nc1ccncc1)C(=O)c1cn(S(=O)(=O)c2ccc(Oc3ccccc3)cc2)c2ccccc12,55.4% (inactive)

row,SMILES,growth
1,C#CCOc1ccccc1/C=N/Nc1nc(-c2ccc(Cl)cc2)cs1,95.6% (inactive)
2,COc1ccccc1CNCCCN1C(=O)c2ccc3c4c(ccc(c24)C1=O)C(=O)N(CCCNCCCCNCCCN)C3=O,-84.5% (active)
3,O=[N+]([O-])/C(=C\c1ccco1)c1ccccc1Cl,55.7% (inactive)
4,NC(N)=Nc1ccc(Oc2cccc(Nc3ccc(Cl)c(C(F)(F)F)c3)c2)cc1,4.84% (active)
5,CC1=C[C@H]2c3c(c(O)c(O)c4oc5cc(O)ccc5c(=O)c34)[C@H](c3cc(O)c(O)c4oc5cc(O)ccc5c(=O)c34)[C@H]2C(C)(C)C1,34.3% (inactive)
6,C[C@@H](Oc1cc(-n2cnc3ccc(CN4CCN(C)CC4)cc32)sc1C(N)=O)c1ccccc1C(F)(F)F,6.59% (active)
7,COc1ccc2nccc(Cl)c2c1,100% (inactive)
8,CC1CN(Cc2ccccc2)C(=O)NC1=O (stereo not given),111% (inactive)
9,CCN(CC)CCn1c2ccc(O)cc2c2sc3cc(OC)ccc3c(=O)c21,33.8% (inactive)
10,CCOC(=O)c1c2c(n3ccccc13)C(=O)c1ncccc1C2=O,80.8% (inactive)
11,CN(C)C(=O)Nc1nc2cc(Cl)c(Cl)cc2[nH]1,-13.4% (active)
12,O=C(NC1CCCCCC1)c1ccc2c(=O)n3c(nc2c1)CCCCC3,81.2% (inactive)
13,C/C=C/C(N)=O,101% (inactive)
14,CCN1C(=O)N(CC)C2SC(N/N=C/c3cccs3)=NC21 (stereo not given),32.4% (inactive)
15,COc1cc(OC)c2cc(C(=O)c3ccc(C#N)cc3)c(=O)oc2c1,94.1% (inactive)
16,OC1CC2c3ccccc3C1c1ccccc12 (stereo not given),111% (inactive)
17,CCN(CC)S(=O)(=O)c1cccc(-c2ccc3c(NC(=O)C4CC4)n[nH]c3c2)c1,6.55% [6.25 µM] (active)
18,CC(C)(C)OC(=O)NC(CSCc1ccccc1)C(=O)ON1C(=O)CCC1=O (stereo not given),115% (inactive)
19,Cc1cc2nc3c4ccc(Br)cc4n(CCN(C)C)c3nc2cc1C,-6.68% (active)
20,Cc1cccc(C[C@H](NC(=O)Nc2ccc(Cl)cc2F)C(=O)N[C@@H]2C(=O)N3C[C@H](O)C[C@H]3C(=O)N3CCCC[C@H]3C(=O)N[C@@H](C)C(=O)N3C[C@H](C)C[C@H]3C(=O)O[C@H]2C)c1,-7.94% (active)
